The source made the active and inactive calls. How the source made its calls: active means hit-call score of the fitted dose curve at least 0.9, where 1 is the maximum; inactive means score below 0.9.
Columns and labels:
[1] = ATG_CRE_CIS: Attagene CIS-FACTORIAL HepG2 Assay for human cAMP Responsive Element (CRE) binding protein 3 (AID 2282926); details: HepG2 CRE cis-reporter, Attagene multiplexed mRNA; actives raise or lower the signal
In short: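 HepG2 cells transiently transfected with a multiplexed reporter library (CRE-driven unit among them) were dosed for 24 h. Reporter mRNA was quantified by RT-PCR, fluorescent labelling, HpaI digestion and capillary electrophoresis, with bidirectional fitting against DMSO baseline.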

[2] = molecular target: CCAAT/enhancer-binding protein beta (Homo sapiens) (UniProt P17676); test: ATG_C_EBP_CIS: Attagene CIS-FACTORIAL HepG2 Assay for human CCAAT/Enhancer Binding Protein (C/EBP) beta (AID 2282927); details: HepG2 Attagene cis-factorial transcription factor reporter; actives raise or lower the signal
In short: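 HepG2, transient MRTU transfection, 24 h treatment. RT-PCR plus CE fluorescence; DMSO negative control, bidirectional fit.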

[3] = ATG_CMV_CIS: Attagene CIS-FACTORIAL HepG2 Assay for human CMV (Internal Marker) (AID 2282928); details: HepG2 CMV promoter reporter, transcription factor profiling; actives raise or lower the signal;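 further: endpoint acts as a background internal control marker rather than a target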
In short: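 After transient transfection of HepG2 with reporter transcription units driven by cis-regulatory promoters, cells receive test chemical for 24 h. Labeled reporter amplicons, digested with HpaI, are sized and quantified by capillary electrophoresis against DMSO.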

[4] = ATG_DR4_LXR_CIS: Attagene CIS-FACTORIAL HepG2 Assay for human Liver X Receptor (LXR), DR4 submotif (AID 2282929); details: HepG2 Attagene DR4 cis-reporter, mRNA transcription; actives raise or lower the signal
In short: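 Fluorescence intensity of labelled reporter cDNA fragments, separated by capillary electrophoresis, gives the signal. HepG2 cells bearing cis-regulated reporter constructs were treated 24 h; activity fitted bidirectionally relative to DMSO negative control.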

[5] = ATG_AP_2_CIS: Attagene CIS-FACTORIAL HepG2 Assay for human Activator Protein 2 (AP-2) (AID 2282932); details: HepG2 AP-2 cis-reporter, Attagene transcription factor profiling; actives raise or lower the signal
In short: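 Multiplexed mRNA reporter assay in HepG2: cis-regulated units report endogenous factor activity after 24 h treatment. Fluorescence from capillary electrophoresis of RT-PCR products gives the signal, with DMSO as baseline.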

[6] = ATG_E_Box_CIS: Attagene CIS-FACTORIAL HepG2 Assay for human Enhancer Box (E-box) (AID 2282936); details: HepG2 E-box cis-reporter transcription, actives raise or lower the signal
In short: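 First, HepG2 cells receive multiple cis-regulated reporter constructs by transient transfection. Next, chemicals are applied for 24 h. Finally, reporter mRNA is quantified via RT-PCR and capillary electrophoresis, with DMSO as baseline.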

[7] = ATG_EGR_CIS: Attagene CIS-FACTORIAL HepG2 Assay for human Early Growth Response 1 (EGR1) (AID 2282938); details: HepG2 Attagene CIS-FACTORIAL EGR reporter mRNA; actives raise or lower the signal
In short: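 Activity is taken as induction or loss of reporter mRNA versus DMSO, fitted bidirectionally. Transcripts from cis-regulated reporter units in transiently transfected HepG2 were measured after 24 h by RT-PCR with capillary electrophoresis.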

[8] = ATG_M_19_CIS: Attagene CIS-FACTORIAL HepG2 Assay for M19 Transcription Factor (Internal Marker) (AID 2282939); details: HepG2 Attagene CIS-FACTORIAL M19 internal marker reporter; actives raise or lower the signal
In short: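 Following a 24 h exposure, RNA from transfected HepG2 cells was reverse-transcribed, PCR-amplified with reporter-specific primers, end-labelled with 6-FAM and HpaI-digested before capillary separation. Values represent gain or loss versus DMSO.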

[9] = ATG_Ets_CIS: Attagene CIS-FACTORIAL HepG2 Assay for human Erythroblast Transformation Specific (ETS) (AID 2282941); details: HepG2 ETS cis-reporter transcription, actives raise or lower the signal
In short: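 Human HepG2 hepatoma cells were transiently transfected with promoter-driven reporter constructs and treated for 24 hours. Reporter transcripts were quantified by RT-PCR with fluorescent primer extension; bidirectional curve fitting used DMSO as reference.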

[10] = molecular target: Hepatocyte nuclear factor 3-beta (Homo sapiens) (UniProt Q9Y261); test: ATG_FoxA2_CIS: Attagene CIS-FACTORIAL HepG2 Assay for human Forkhead box A2 (FOXA2) (AID 2282942); details: HepG2 cis-reporter transcription factor activity, 24 h; actives raise or lower the signal
In short: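 Reporter transcript induction is measured by fluorescence after capillary electrophoresis of RT-PCR products from HepG2 cells exposed 24 h. Cis-regulated reporter units report endogenous factor activity; curves fitted both directions against DMSO.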

[11] = ATG_FoxO_CIS: Attagene CIS-FACTORIAL HepG2 Assay for human Forkhead box O (FoxO) (AID 2282943); details: HepG2 Attagene cis-reporter, FoxO element, mRNA; actives raise or lower the signal
In short: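 Transfected HepG2 reporter cells exposed to test chemical for 24 h; reporter RNA measured by reverse transcription, PCR and fluorescent capillary electrophoresis; curves fitted for increases and decreases against DMSO.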

[12] = ATG_GATA_CIS: Attagene CIS-FACTORIAL HepG2 Assay for human GATA Binding Protein (AID 2282944); details: HepG2 GATA cis-element reporter, Attagene multiplex mRNA; actives raise or lower the signal
In short: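 DMSO serves as negative control and baseline for bidirectional fitting of reporter mRNA changes. HepG2 cells bearing transiently transfected cis-promoter reporters were exposed 24 h; transcripts detected via RT-PCR and capillary electrophoresis.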

[13] = ATG_M_32_CIS: Attagene CIS-FACTORIAL HepG2 Assay for M32 Transcription Factor (Internal Marker) (AID 2282949); details: HepG2 Attagene cis-factorial M32 reporter, mRNA; actives raise or lower the signal;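 further: background control marker of the multiplexed CIS panel rather than a real target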
In short: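 Internal background marker read-out: RT-PCR/capillary electrophoresis fluorescence of reporter transcripts from transiently transfected HepG2 cells after 24 h chemical exposure. Activity fitted bidirectionally relative to DMSO negative control.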

[14] = ATG_M_06_CIS: Attagene CIS-FACTORIAL HepG2 Assay for M06 Transcription Factor (Internal Marker) (AID 2282950); details: HepG2 Attagene CIS-FACTORIAL M06 internal marker reporter; actives raise or lower the signal
In short: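 Fluorescence-labelled RT-PCR products from cis-promoter reporter units, cut with HpaI and resolved by capillary electrophoresis, give the signal. Cells are human HepG2, dosed for 24 h. Serves as background control, fitted relative to DMSO.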

[15] = ATG_PXRE_CIS: Attagene CIS-FACTORIAL HepG2 Assay for human Pregnane X Receptor Element (PXRE) (AID 2282957); details: HepG2 Attagene CIS-FACTORIAL PXRE reporter, mRNA; actives raise or lower the signal
In short: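 HepG2 cells transiently transfected with cis-regulated multiple reporter transcription units; endogenous factor activity measured as reporter mRNA 24 h after dosing. RT-PCR, fluorescent primer extension, HpaI digestion, capillary electrophoresis; bidirectional fit versus DMSO baseline.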

[16] = ATG_Sox_CIS: Attagene CIS-FACTORIAL HepG2 Assay for human SRY-box transcription factor (SOX) (AID 2282960); details: HepG2 Attagene cis-factorial SOX reporter, mRNA; actives raise or lower the signal
In short: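 Measures mRNA induction of a SOX1-associated reporter in HepG2 after 24 h dosing. Fluorescently labelled RT-PCR fragments are separated by capillary electrophoresis, and gain or loss relative to DMSO control is fitted.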

[17] = molecular target: Transcription factor Sp1 (Homo sapiens) (UniProt P08047); test: ATG_Sp1_CIS: Attagene CIS-FACTORIAL HepG2 Assay for human Specificity Protein 1 (Sp1) (AID 2282961); details: HepG2 Sp1 cis-reporter transcription, actives raise or lower the signal
In short: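 Cells: HepG2, transiently transfected with cis-regulated multiplexed reporters. Exposure: 24 h. Detection: reporter transcripts amplified, fluorescently labeled, restriction-digested and sized by capillary electrophoresis. Analysis: bidirectional fit relative to DMSO.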

[18] = ATG_SREBP_CIS: Attagene CIS-FACTORIAL HepG2 Assay for human Sterol Regulatory Element Binding (SREBP) (AID 2282962); details: HepG2 Attagene cis-factorial SREBP reporter, mRNA; actives raise or lower the signal
In short: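 mRNA induction of transfected cis-promoter reporters in HepG2 cells, 24 h post-dose. Detection: RT-PCR with 6-FAM-labelled products, HpaI digest, capillary electrophoresis. DMSO served as negative control and baseline.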

[19] = molecular target: Signal transducer and activator of transcription 3 (Homo sapiens) (UniProt P40763); test: ATG_STAT3_CIS: Attagene CIS-FACTORIAL HepG2 Assay for human Signal Transducer and Activator of Transcription 3 (STAT3) (AID 2282963); details: HepG2, Attagene cis-factorial STAT3 reporter transcription; actives raise or lower the signal
In short: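 Values derive from bidirectional fits relative to DMSO of reporter mRNA levels, measured by RT-PCR with capillary electrophoresis, in HepG2 cells carrying transiently transfected cis-regulated reporter units and exposed 24 h.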

Measured: AC50

Hepatocyte nuclear factor 3-beta (Homo sapiens), sequence (Q9Y261 whole entry, looked up): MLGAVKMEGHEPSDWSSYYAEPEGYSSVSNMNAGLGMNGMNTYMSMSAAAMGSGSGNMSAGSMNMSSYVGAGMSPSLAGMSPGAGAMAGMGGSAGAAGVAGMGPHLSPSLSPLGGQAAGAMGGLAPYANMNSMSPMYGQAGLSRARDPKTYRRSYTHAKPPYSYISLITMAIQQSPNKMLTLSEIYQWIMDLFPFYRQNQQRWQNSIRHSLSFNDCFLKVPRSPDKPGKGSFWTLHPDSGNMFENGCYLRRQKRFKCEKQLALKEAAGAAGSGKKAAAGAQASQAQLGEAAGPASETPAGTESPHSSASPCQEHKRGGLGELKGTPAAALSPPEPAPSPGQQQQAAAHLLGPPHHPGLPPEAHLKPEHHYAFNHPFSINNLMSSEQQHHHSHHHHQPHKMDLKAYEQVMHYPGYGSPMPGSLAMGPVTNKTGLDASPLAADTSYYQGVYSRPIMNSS
Transcription factor Sp1 (Homo sapiens), sequence (P08047 whole entry, looked up): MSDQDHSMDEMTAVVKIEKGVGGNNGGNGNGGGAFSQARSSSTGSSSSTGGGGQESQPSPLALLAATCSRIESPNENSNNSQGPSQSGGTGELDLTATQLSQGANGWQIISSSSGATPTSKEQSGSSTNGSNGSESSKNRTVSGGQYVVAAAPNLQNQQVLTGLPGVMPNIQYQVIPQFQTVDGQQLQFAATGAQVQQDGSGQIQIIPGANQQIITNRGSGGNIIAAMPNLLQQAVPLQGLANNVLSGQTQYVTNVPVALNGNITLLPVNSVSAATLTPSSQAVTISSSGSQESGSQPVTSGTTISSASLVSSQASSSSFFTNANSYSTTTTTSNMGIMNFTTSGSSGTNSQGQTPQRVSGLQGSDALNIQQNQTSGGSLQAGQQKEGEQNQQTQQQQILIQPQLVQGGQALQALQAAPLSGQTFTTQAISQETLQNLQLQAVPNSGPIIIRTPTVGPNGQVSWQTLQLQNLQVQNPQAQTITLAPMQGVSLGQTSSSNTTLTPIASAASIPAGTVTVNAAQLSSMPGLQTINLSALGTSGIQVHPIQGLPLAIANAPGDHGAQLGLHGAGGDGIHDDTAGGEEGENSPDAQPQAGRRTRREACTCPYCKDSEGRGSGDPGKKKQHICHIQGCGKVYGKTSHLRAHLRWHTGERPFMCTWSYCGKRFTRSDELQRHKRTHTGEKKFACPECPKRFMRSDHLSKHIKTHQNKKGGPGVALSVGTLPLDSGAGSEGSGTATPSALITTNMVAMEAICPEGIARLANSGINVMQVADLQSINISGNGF
Signal transducer and activator of transcription 3 (Homo sapiens), sequence (P40763 whole entry, looked up): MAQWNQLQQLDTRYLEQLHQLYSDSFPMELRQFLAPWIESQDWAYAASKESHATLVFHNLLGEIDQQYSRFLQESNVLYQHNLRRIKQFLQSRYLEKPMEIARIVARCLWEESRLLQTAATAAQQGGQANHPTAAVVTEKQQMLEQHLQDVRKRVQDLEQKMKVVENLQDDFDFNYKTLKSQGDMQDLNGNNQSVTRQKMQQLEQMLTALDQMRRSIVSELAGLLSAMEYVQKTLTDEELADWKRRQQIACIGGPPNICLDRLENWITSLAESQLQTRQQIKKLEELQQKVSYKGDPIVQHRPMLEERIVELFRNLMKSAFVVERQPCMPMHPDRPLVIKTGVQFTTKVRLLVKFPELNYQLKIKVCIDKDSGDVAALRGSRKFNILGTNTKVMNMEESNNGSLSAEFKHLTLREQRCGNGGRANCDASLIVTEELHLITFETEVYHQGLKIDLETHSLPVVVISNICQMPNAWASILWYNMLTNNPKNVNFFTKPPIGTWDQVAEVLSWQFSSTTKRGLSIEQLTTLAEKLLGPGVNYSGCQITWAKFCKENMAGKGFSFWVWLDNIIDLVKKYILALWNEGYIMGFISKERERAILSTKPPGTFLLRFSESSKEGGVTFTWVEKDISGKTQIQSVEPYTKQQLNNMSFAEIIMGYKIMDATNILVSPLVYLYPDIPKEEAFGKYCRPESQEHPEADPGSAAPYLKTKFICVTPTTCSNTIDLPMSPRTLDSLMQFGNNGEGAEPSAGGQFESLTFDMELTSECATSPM
CCAAT/enhancer-binding protein beta (Homo sapiens), sequence (P17676 whole entry, looked up): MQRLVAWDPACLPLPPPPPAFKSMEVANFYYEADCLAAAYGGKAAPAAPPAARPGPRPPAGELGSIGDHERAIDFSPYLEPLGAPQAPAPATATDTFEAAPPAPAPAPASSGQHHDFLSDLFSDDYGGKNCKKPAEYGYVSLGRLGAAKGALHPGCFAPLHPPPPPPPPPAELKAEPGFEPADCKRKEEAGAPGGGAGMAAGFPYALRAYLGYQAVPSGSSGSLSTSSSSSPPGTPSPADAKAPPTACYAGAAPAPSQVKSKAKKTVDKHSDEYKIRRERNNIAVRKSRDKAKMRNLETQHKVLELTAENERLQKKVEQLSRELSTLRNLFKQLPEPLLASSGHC

Nc1ccc(-c2ccc(N)c(N)c2)cc1N
inactive: all assays above

O=C(O)CCl
inactive: all assays above

Nc1ccccc1
inactive: all assays above

NNc1ccccc1
active: [15] 38.9 µM
inactive: all other assays above

N#CC(c1ccccc1)c1ccccc1
active: [15] 11.1 µM
inactive: all other assays above

Reference: PubChem BioAssay (EPA / NIEHS)
